Bioassay records as filed in PubChem.
Shown are actives, neighbours in structure and some others; about 1.8% of the full set was active somewhere.
GSTO1 inh – GSTO1 inhibition, counter-screen for RBBP9 inhibitors; recombinant GSTO1, activity-based probe fluorescence polarization; inhibition, % at 5.96 µM; AID 1974; P78417; 300,000 tested, 1.1% active;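 active = inhibition above the campaign mean inhibition plus 3 SD, cut at about 35% in these data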;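 note: 0% = GSTO1-1 with DMSO and 100% = wells lacking GSTO1-1 enzyme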
PAD4 inh – PAD4 (human) enzyme inhibition | inhibition, % at 6.36 µM | recombinant PAD4, RCA probe fluorescence polarization | 330,000 tested, 0.41% active | Q9UM07;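 active = percent inhibition above a cutoff equal to the mean of all tested compounds plus 3 SD, cut at about 15% in these data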;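 note: 0% = PAD4 with RCA probe and DMSO and 100% = probe without PAD4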
Target sequence (Q9UM07 whole entry, looked up): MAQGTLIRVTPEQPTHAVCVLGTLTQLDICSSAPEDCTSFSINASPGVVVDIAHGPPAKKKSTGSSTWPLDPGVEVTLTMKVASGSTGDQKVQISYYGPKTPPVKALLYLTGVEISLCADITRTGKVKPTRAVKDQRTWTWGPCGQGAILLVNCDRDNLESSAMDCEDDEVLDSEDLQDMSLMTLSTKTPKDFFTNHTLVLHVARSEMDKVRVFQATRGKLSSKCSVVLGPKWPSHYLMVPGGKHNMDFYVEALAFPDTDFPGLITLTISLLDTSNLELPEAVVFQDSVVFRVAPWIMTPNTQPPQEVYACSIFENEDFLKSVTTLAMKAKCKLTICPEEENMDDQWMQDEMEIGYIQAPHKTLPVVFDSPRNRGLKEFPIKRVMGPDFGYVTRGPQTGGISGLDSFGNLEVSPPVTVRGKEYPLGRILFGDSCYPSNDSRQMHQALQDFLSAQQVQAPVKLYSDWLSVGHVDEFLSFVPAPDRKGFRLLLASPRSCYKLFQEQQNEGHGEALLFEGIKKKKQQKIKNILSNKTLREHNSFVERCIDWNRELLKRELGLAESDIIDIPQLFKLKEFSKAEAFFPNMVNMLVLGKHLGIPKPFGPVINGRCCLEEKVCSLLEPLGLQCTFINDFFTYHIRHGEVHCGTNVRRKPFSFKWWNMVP
Fam108B counter – counter-screen for RBBP9 inhibitors: inhibitors of mouse Fam108B. 300,000 tested, 0.33% active. inhibition, % at 9.51 µM. recombinant Fam108B, FP-Rh probe fluorescence polarization;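 active = inhibition above the screen mean inhibition plus 3 SD, computed separately per campaign, cut at about 18% in these data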;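 note: inhibitors lower polarization as less probe binds the enzyme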
LYPLA2 counter – LYPLA2 (human) inhibition in PME1 counter-screen; recombinant LYPLA2, FP-Rh probe fluorescence polarization; inhibition, % at 5.9 µM; AID 2177; 320,000 tested, 0.38% active;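 active = inhibition above the screen-wide mean plus 3 SD, limit set per campaign, cut at about 26% in these data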;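 note: 0% = LYPLA2 with DMSO and 100% = wells lacking LYPLA2 enzyme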
LYPLA1 counter – blocks human lysophospholipase 1, a PME1 counter-screen; O75608; recombinant LYPLA1, FP-Rh probe fluorescence polarization; inhibition, % at 5.9 µM; 320,000 tested, 0.16% active; AID 2174;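 active = inhibition above the mean of all tested compounds plus 3 SD, set per campaign, cut at about 14% in these data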;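 note: inhibitors block serine hydrolase probe labeling of LYPLA1 so polarization falls; 0% = enzyme with DMSO and 100% = wells lacking LYPLA1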
PME-1 primary – blocks human protein phosphatase methylesterase 1; recombinant PME-1, FP-Rh probe fluorescence polarization; 320,000 tested, 0.53% active; Q9Y570; inhibition, % at 5.9 µM; AID 2130;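 active = inhibition above the campaign mean of all compounds plus 3 SD, cut at about 26% in these data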;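 note: competitive labeling of PME-1 active site by serine hydrolase directed probe; 0% = PME-1 with DMSO and 100% = wells lacking PME-1 enzyme; inhibitors block probe labeling so polarization falls and inhibition rises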
LYPLA1 confirm – counter-screen for PME1 inhibitors: confirmation of human LYPLA1 inhibitors; shares compounds with LYPLA1 counter; recombinant LYPLA1, FP-Rh probe fluorescence polarization; inhibition, % at 5.9 µM; 480 tested, 69% active; AID 2233;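 active = mean inhibition across replicates above the hit cutoff set in the primary screen, cut at about 15% in these data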;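 note: loss of FP-Rh probe labeling of LYPLA1 seen as lower polarization; 0% = LYPLA1 with DMSO and 100% = wells lacking LYPLA1 enzyme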
* marks the source's active call; other numbers are inactive results; · = no result given.

SMILES | GSTO1 inh | PAD4 inh | Fam108B counter | LYPLA2 counter | LYPLA1 counter | PME-1 primary | LYPLA1 confirm
COC/C=C/C1=CC2=CC(=O)C(C)(OC(=O)c3cnc4ccccc4n3)C(=O)C2=CO1 (stereo not given) | 56* | 50* | 15 | 9 | 22* | 15 | -2
CNc1oc(-c2cccc3ccccc23)nc1C#N | 1 | 1 | 6 | 7 | 17* | 6 | 5
O=C(NC1CC1)c1c[nH]c2ccc(S(=O)(=O)Nc3cccc(C(F)(F)F)c3)cc2c1=O | -4 | -1 | -2 | -8 | 14* | -1 | 6
CCN(CC(=O)Nc1ccc(NC(C)=O)cc1)C(=O)Cc1cccc2ccccc12 | 2 | 2 | -2 | -4 | -1 | -5 | ·
COc1ccc(N2CCN(C(=O)CCNS(=O)(=O)c3cccs3)CC2)cc1 | -12 | 2 | -6 | 10 | 1 | 0 | ·
NNC(=O)Cn1nc2n(c1=O)-c1ccccc1SC2 | 1 | -2 | 3 | 0 | 1 | 1 | ·
O=C(NNc1c2ccccc2nc2ccccc12)c1ccccc1Cl | -3 | 6 | -6 | -3 | -6 | -8 | ·
CCNC(=S)NNC(=O)Cn1c(=O)c2c(ncn2CCOC)n(Cc2ccccc2)c1=O | 1 | 1 | -4 | -10 | 41* | -4 | 1
Cc1cc(C)cc(N(C(=O)c2ccccn2)C(C(=O)NC2CCCCC2)c2cccs2)c1 (stereo not given) | 12 | -1 | 0 | -4 | 17* | -7 | 2
Cc1cc(-c2ccccc2)nc2cc(C(=O)NCc3ccco3)nn12 | 7 | 3 | 4 | 7 | -2 | 6 | ·
Cc1nn(-c2ccccc2)c(N2CCCC2)c1/C=N/Nc1ccc(S(N)(=O)=O)cc1[N+](=O)[O-] | 0 | -1 | 11 | 10 | 20* | 16 | 42*
CC(=O)Nc1ccc(NC(=O)CSc2nnc(-c3ccco3)o2)cc1 | -5 | 2 | 1 | 1 | -1 | 1 | ·
Cc1ccc(-n2c(O)c(C=Nc3ccccc3-c3n[nH]c(=S)[nH]c3=O)c3ccccc3c2=O)c(C)c1 | 6 | -5 | 8 | -4 | 15* | -9 | 15*
CC1CC(C)CN(S(=O)(=O)c2ccc3c(c2)CC(C)N3C(=O)C2CCC2)C1 (stereo not given) | -2 | 0 | 0 | 14 | 54* | 3 | 54*
COc1ccc(-c2nc(-c3ccccn3)ncc2S(C)(=O)=O)cc1 | -2 | -1 | -1 | 6 | -1 | -1 | ·
CC(=O)Oc1ccccc1C(=O)N(C1CCCCC1)C1CCCCC1 | 0 | -2 | 4 | -3 | -1 | -9 | ·
Cc1cc(SCC(=O)Nc2cccc(S(=O)(=O)NC3=NCCCCC3)c2)nc2ccccc12 | -29 | 1 | -7 | 1 | 19* | 7 | 29*
Cc1cc(C)c(S(=O)(=O)c2ccccc2)c(N(C)C)n1 | -5 | -3 | 0 | 7 | 0 | 5 | ·
CCC(CO)Oc1cc(NCc2ccccc2)c2ncn(C(C)C)c2c1 (stereo not given) | · | -10 | · | · | · | · | ·
COc1ccc(N2CCN(C(=O)Cn3ncc4c([nH]c5ccccc54)c3=O)CC2)cc1 | 17 | 1 | -2 | 8 | 4 | -8 | ·
N#Cc1c(NC(=O)CSc2nc(N)cc(=O)[nH]2)sc2c1CCCC2 | -19 | 3 | 0 | 14 | 46* | 2 | 47*
Cc1cc(C)c2c(N)c(C(=O)Nc3ncc(C)s3)sc2n1 | -15 | 2 | -7 | -6 | 28* | 5 | 21*
COc1ccc(C)cc1NC(=O)Nc1ccc2c(c1)CCC2 | -1 | -2 | 1 | -2 | -2 | 10 | ·
C[n+]1cccc2ccc3c(c21)OC(N)=C(C#N)C3c1ccccc1 (stereo not given) | 9 | -7 | 1 | -4 | -1 | 3 | ·
COc1ccc2nc(NC(=O)c3sc4nc(C)cc(C)c4c3N)sc2c1 | 1 | -1 | -4 | 5 | 15* | 0 | 18*
